Experimental data reported in the supplement of paper PMC6763611.

System: Plasmodium falciparum NF54
Assay: growth inhibition relative to untreated control; higher = more inhibition
Conditions: 72 h
Summary of the method: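 P. falciparum NF54 ring stages (1% hematocrit, 1% parasitemia, 100 μL/well in 96-well half-area dark plates) were exposed for 72 h at 37 °C to single 5 μM or 1 μM doses of Pathogen Box compounds. The medium was minimal RPMI or minimal RPMI plus chorismate end-products (2.2 μM folate, 7.3 μM pABA, 7.3 μM pHBA, 111 μM tyrosine, 90 μM phenylalanine, tryptophan). Growth inhibition was read by SYBR Green, normalised to untreated controls, with uninfected erythrocytes as background.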

[1] = 1 µM, MM + chorismate end-products (CM screening medium)
[2] = 5 µM, MM + chorismate end-products (CM screening medium)

| SMILES | growth inhibition [1] [%] | growth inhibition (1 µM, minimal medium (MM)) [%] | growth inhibition [2] [%] | growth inhibition (5 µM, minimal medium (MM)) [%] |
| --- | --- | --- | --- | --- |
| Nc1ncnc2c1ncn2C[C@@H](O)[C@@H](O)C(=O)O | 44.8 | 43 | 48.6 | < 0 |
| Cc1c[nH]c(CCNC(=O)c2cc(-c3ccc(Cl)cc3)cs2)n1 | > 100 | > 100 | 97.3 | 94.7 |
| N#CCN(CCCCN1CCN(c2ccc(F)cc2)CC1)C(=O)OCc1ccccc1 | 20.2 | 7.66 | 32.3 | 18.1 |
| CC(=O)OCC1OC([S-])C(OC(C)=O)C(OC(C)=O)C1OC(C)=O.CCP(CC)CC.[Au+] (configuration not stated) | 84.8 | 71.6 | 87.8 | 91.7 |
| CCCn1c(CNc2ccccc2O)nc2ccccc21 | 11.5 | 22.8 | 12.5 | < 0 |
| O=C1[C@@H](Oc2ccccc2)[C@@H](c2ccc(Cl)cc2)N1CCn1cnc2c(NCc3ccccc3)ncnc21 | < 0 | 22.4 | < 0 | 7.4 |
| CCN(CC)CCCCCCNc1cc(OC)cc2c(C)ccnc12 | 93.3 | 92.8 | 81.2 | 91.2 |
| COc1cc(C2=NCCN2)ccc1-n1cc(-c2cccc(C3=NCCN3)c2)nn1 | 51.9 | 55 | 66.5 | 19.2 |
| CCc1ccc(S(=O)(=O)Nc2cc(CN3CCN(CCC(C)C)CC3)ccc2C)cc1 | 31.6 | 4.88 | 64.6 | 13.6 |
| Cc1noc(C)c1C(=O)N1CCCC(c2[nH]c3c(C)cccc3c2-c2ccncc2)C1 (configuration not stated) | 97.7 | 95.3 | 92.6 | 92.4 |
| Cc1noc(C)c1COc1cccc(C(=O)N=c2[nH]cccc2C)c1 | < 0 | < 0 | < 0 | < 0 |
| COCC(C)NC(=O)CSc1ncnc2sc(-c3ccccc3)cc12 (configuration not stated) | 11.3 | < 0 | < 0 | < 0 |
| c1cncc(NCc2ccc(-c3cc4ccncc4cc3OC3CCNCC3)s2)c1 | 98.6 | 98 | > 100 | 84.2 |
| CC[C@@H](CO)NCCN[C@@H](CC)CO | 12.3 | 28.8 | 0.997 | 3.8 |
| COC(=O)C1=C(C)NC(C)=C(C(=O)OC(C)C)C1c1cccc2nonc12 (configuration not stated) | 42 | 24.4 | 28.3 | 18.7 |
| COc1ccc(Oc2ccc([C@@H](C)N(C)c3ncc4c(N)nc(N)nc4n3)cc2)cc1 | 13.7 | < 0 | > 100 | 89.1 |
| CCc1ccc(C(NCc2nc(N)nc(N(C)C)n2)C(C)C)cc1 (configuration not stated) | 9.14 | < 0 | 51.5 | 9.29 |
| N#Cc1nc(-c2ccccc2)oc1S(=O)(=O)c1ccc(Cl)cc1 | 43.4 | 49.5 | 97.9 | 55 |
| COc1ccc(N(CCc2cccc(C)n2)C(=O)C2CCCCC2)cc1 | 4.48 | 36.2 | 4.56 | 9.01 |
| CCOc1ccc(-c2nc(CNCCc3ccc(F)cc3)cs2)cc1 | 2.22 | 38.5 | 28.1 | 27.2 |
| CC(C)(CN)c1nc(-c2ccc(Cl)c(O)c2)c(-c2ccnc(N)n2)[nH]1 | 78.9 | 70.8 | 30.1 | 6.08 |
| CN1CCCC1CCO[C@](C)(c1ccccc1)c1ccc(Cl)cc1 (some centres not stated) | 96.4 | 94.5 | 98 | 93.3 |
| CC1CC1C(=O)NC1CCN(CC2(c3ccccc3)CCCCC2)CC1 (configuration not stated) | 96.1 | 94.5 | 90.8 | 92 |
| Cc1cc(C(=O)Nc2cnn(Cc3ccc(Cl)cc3Cl)c2)no1 | 80.3 | 72.9 | 88.6 | 87.4 |
| Cc1[nH]c2ccccc2c1C(c1cccs1)N1CCN(C)CC1 (configuration not stated) | 11.9 | 21.1 | 9.09 | 19.7 |

| SMILES | growth inhibition [1] [%] | growth inhibition (1 µM, minimal medium (MM)) [%] | growth inhibition [2] [%] | growth inhibition (5 µM, minimal medium (MM)) [%] |
| --- | --- | --- | --- | --- |
| COC(=O)Nc1nc2cc(C(=O)c3ccccc3)ccc2[nH]1 | 12 | < 0 | 5.63 | < 0 |
| CNC(=O)CNc1nc(-c2ccccn2)nc2scc(-c3ccccc3)c12 | 8.9 | 9.62 | 61.2 | 37.3 |
| O=C(NC1CC1)c1ccc(N2CCC(Cc3ccccc3)CC2)nc1 | 95.5 | 91.8 | 95.7 | 92.1 |
| Brc1c(-c2ccc3c(c2)OCO3)nc2ncccn12 | < 0 | < 0 | 29.5 | < 0 |
| COc1ccc(-c2cnc3ccc(NCc4ccc(S(N)(=O)=O)cc4)nn23)cn1 | 73.3 | 77.2 | 95.9 | 92.1 |
| CCOC(=O)c1noc(N)c1-c1ccccc1 | 59.8 | 12.2 | 44.4 | 0.705 |
| Cc1ccc2nc(Cl)c(CNCc3cccs3)cc2c1 | 49.9 | 31.9 | < 0 | < 0 |
| N=C(N)Nc1ccc(-c2ccc(-c3ccc(NC(=N)N)cc3Cl)o2)c(Cl)c1 | 96.9 | 95.5 | 95.7 | 95.3 |
| CNC(=O)C1Cc2ccccc2N1C(=O)Cc1ccc(F)cc1 (configuration not stated) | 10.9 | < 0 | < 0 | < 0 |
| Cc1cc(C)n(-c2ccc(NC(=O)C3CCN(Cc4cnc(C)s4)CC3)cc2)n1 | 31 | 27.5 | 43.6 | 10.6 |
| CC1CS(=O)(=O)CCN1/N=C/c1ccc([N+](=O)[O-])o1 (configuration not stated) | < 0 | 0.769 | < 0 | < 0 |
| Cc1cccc(-c2nc(Nc3ccncn3)c3sccc3n2)n1 | 81.1 | 89.4 | > 100 | 98.7 |
| O=C(Cn1ccnc1[N+](=O)[O-])NCc1ccccc1 | 20.5 | < 0 | 0.641 | < 0 |
| OCCc1ccc(Nc2nccc(-c3nnc4ccccn34)n2)cc1 | 82.3 | 80.1 | 65.5 | 52.1 |
| Cc1ccc(S(=O)(=O)n2cc(-c3ccnc(N)c3)c3cc(Br)cnc32)cc1 | 95.2 | > 100 | 97.8 | 95.2 |
| COc1ccc(Nc2ccccc2NC(=O)c2ccc(O)nc2)cc1 | 12.7 | < 0 | < 0 | < 0 |
| COc1ccc2nc(C)cc(OCC(=O)Nc3ccccc3OC)c2c1 | 11.7 | < 0 | < 0 | 27.5 |
| Cc1nc(-c2ccccn2)nc(N2CCC(Cc3ccccc3)C2)c1Cl (configuration not stated) | 52.8 | 3.18 | 80.2 | 84.9 |
| c1ccc(Oc2ccc(-c3cc(C4CCOCC4)[nH]n3)cc2)cc1 | 1.03 | < 0 | < 0 | < 0 |
| COc1cc(-c2cc(-c3ccc(S(C)(=O)=O)cc3)cnc2N)ccc1O | > 100 | > 100 | 96.8 | 96 |
| CC(=O)NC[C@@H]1CN(c2ccc(N3CCOCC3)c(F)c2)C(=O)O1 | 18.8 | 11.7 | < 0 | < 0 |
| O=C(Nc1ccc(N2CCNCC2)nc1)c1oc(-c2ccccc2)nc1C(F)(F)F | 91.7 | > 100 | 96.6 | 89.9 |
| CC(=O)Oc1ccccc1C(=O)Nc1ncc([N+](=O)[O-])s1 | < 0 | 4.44 | 12 | < 0 |
| CCOc1ccc2cc(-c3nn(CC4CCN(C)CC4)c4ncnc(N)c34)ccc2c1 | 39.8 | 15.5 | 51.2 | 16.8 |
| O=C(CN1CCOCC1)Nc1ccc2ncnc(Nc3ccc(OCc4cccc(F)c4)c(Cl)c3)c2c1 | 2.86 | 9.8 | 94.7 | 91.9 |

| SMILES | growth inhibition [1] [%] | growth inhibition (1 µM, minimal medium (MM)) [%] | growth inhibition [2] [%] | growth inhibition (5 µM, minimal medium (MM)) [%] |
| --- | --- | --- | --- | --- |
| Clc1ccc(-n2cc(COc3ccnc4ccccc34)nn2)cc1 | 4.03 | < 0 | 32.4 | 16 |
| O=C(Nc1ccccc1)c1ccc(-c2cc3ccncc3cc2OC2CCNCC2)s1 | 98.5 | > 100 | 96.1 | 94.6 |
| COc1ccc(-c2cc(NC(=O)c3ccc(F)cc3Cl)ccc2OC)cc1 | 8.71 | 13.2 | < 0 | < 0 |
| COc1cc(C(F)(F)F)nc2ccc(C)c(N)c12 | < 0 | 30.2 | < 0 | < 0 |
| CC(C)(C)c1cc(C(=O)Nc2cccnc2)cc(C(=O)Nc2cccnc2)c1 | 88.9 | 94.2 | 87.5 | 88.6 |
| CCN(CC)S(=O)(=O)c1ccc(C(=O)Nc2cc(C)nn2-c2nc(C)c(C)c(=O)[nH]2)cc1 | 19.9 | 10.2 | 78.9 | 55.2 |
| CC(C)(C)c1cc(C(=O)N2CCN(c3nccnc3C#N)CC2)n(Cc2ccccc2)n1 | 73.4 | > 100 | 92.9 | 92 |
| COc1ccc(C2=NCCN2)cc1-c1cn(-c2cccc(C3=NCCN3)c2)nn1 | 84.5 | 80.4 | > 100 | 91.6 |
| CC(C)(C)n1nc(-c2ccccc2)c2c(N)ncnc21 | 20.8 | 20.3 | 38.5 | < 0 |
| Cc1cc(OCC(=O)NCc2ccccc2)c2cc(Br)ccc2n1 | 12.6 | 3.05 | 56.5 | < 0 |
| Cc1cccc(NC(=O)c2cc(S(=O)(=O)N(C)c3ccc(F)cc3)ccc2Cl)n1 | 86.6 | 82.9 | 87.9 | 91.5 |
| CS(=O)(=O)c1ccccc1C(=O)N(Cc1ccccc1)c1ccccc1 | 35.9 | 7.57 | < 0 | < 0 |
| COc1cccc2c(C)nc(N=C(N)N)nc12 | 70.2 | 71.3 | 92.4 | 89.2 |
| O=C(c1ccco1)N(CCCn1ccnc1)c1nc2c(Cl)cccc2s1 | 13.2 | 22.3 | > 100 | 92.8 |
| O=C(Nc1nnc(-c2ccc(Cl)s2)o1)c1ccc(Cl)s1 | 34.8 | 22.8 | < 0 | < 0 |
| Cc1ccc2nc(C)c(-c3ccn(Cc4ccccc4)n3)n2c1 | 43 | 33.9 | 36.8 | < 0 |
| Cc1nnc(NCc2cccc(Cl)c2)c2ccccc12 | 37.2 | 4.12 | 4.67 | < 0 |
| COc1cccc(CC(=O)N2CCC(n3c(C)nc4ccc(F)cc43)CC2)c1 | > 100 | > 100 | > 100 | 95.6 |
| COc1cccc(-n2nnnc2S(=O)(=O)Cc2ccccc2)c1 | 13.8 | 3.94 | 65.6 | < 0 |
| O=C(C1CCN(c2nnc(-n3cccc3)s2)CC1)N1CCC(Cc2ccccc2)CC1 | 6.31 | 8.02 | 48.7 | 8.81 |
| CS(=O)(=O)c1cccc(-c2cnc3[nH]cc(-c4ccc(CCC(=O)O)cc4)c3c2)c1 | 79 | 70.7 | > 100 | 86.2 |
| CCOC(=O)c1c(NC(=O)c2c(F)c(F)c(F)c(F)c2F)sc(C(N)=O)c1C | 28.3 | < 0 | 14.8 | 13.1 |
| Cc1cc(C)nc(-n2nc(C)cc2Nc2ccccc2)n1 | 16.6 | 9.77 | 69.8 | 34.2 |
